# Measurements: the supplement of paper PMC10849652
# Targets with a hit are over-represented here; the source holds about 8,800 in all. About 0.5% of all pairs of compound and target were hits. Values without a mark were called inactive.
# Tests used:
# Experiment in all cases: log2 fold change, soluble protein after heating vs DMSO (PISA); higher = thermal stabilisation; K562 lysate, 10 uM; active = over 0.2 and 3.5 SD of the protein, either way, in both replicates (recomputed)
# [1] = compound: CS(=O)(=O)CCNCc1ccc(-c2ccc3ncnc(Nc4ccc(OCc5cccc(F)c5)c(Cl)c4)c3c2)o1 [lapatinib]
# How it was run: (§1)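 Log-two fold change in thermal stability relative to solvent controls is reported from duplicates. For each sample, crude K562 extract from dounce-homogenised pellets in PBS pH 7.4 with 1 mM MgCl2, at 1 mg/mL protein, was treated with 10 μM compound for 30 min. Aliquots heated for 3 min across 48°C-58°C were pooled, brought to 0.5% NP-40 at 4°C and cleared at 21,000xg for 90 min. The supernatant was quantified by TMTpro 16plex LC-MS/MS with channel sums equalised.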
# [2] = compound: CS(=O)(=O)N1CCN(Cc2cc3nc(-c4cccc5[nH]ncc45)nc(N4CCOCC4)c3s2)CC1 [pictilisib]
# How it was run: as §1
# [3] = compound: C[C@@H](Oc1cc(-c2cnn(C3CCNCC3)c2)cnc1N)c1c(Cl)ccc(F)c1Cl [crizotinib]
# How it was run: as §1
# [4] = compound: C[C@H](C1=CC=C(C=C1)C(=O)NC2=C3C=CNC3=NC=C2)N
# How it was run: as §1
# [5] = compound: C[C@H](Nc1ncnc2nc[nH]c12)c1cc2cccc(Cl)c2c(=O)n1-c1ccccc1 [duvelisib]
# How it was run: as §1
# [6] = compound: Cc1cc(Nc2cc(CN3CCOCC3)c3nc(C)c(Cc4ccc(Cl)cc4F)n3n2)n[nH]1 [gandotinib]
# How it was run: as §1
# [7] = compound: Cc1cc(Nc2cc(N3CCN(C)CC3)nc(Sc3ccc(NC(=O)C4CC4)cc3)n2)n[nH]1 [tozasertib]
# How it was run: as §1
# [8] = compound: Cc1ccc(-n2nc(C(C)(C)C)cc2NC(=O)Nc2ccc(OCCN3CCOCC3)c3ccccc23)cc1 [doramapimod]
# How it was run: as §1
# [9] = compound: Cc1ccc(NC(=O)c2ccc(CN3CC[C@H](N(C)C)C3)c(C(F)(F)F)c2)cc1Nc1nccc(-c2cncnc2)n1 [bafetinib]
# How it was run: as §1
# [10] = compound: Cc1cccc(CC(=O)N2CCc3c2ccc(-c2cn(C)c4ncnc(N)c24)c3F)n1
# How it was run: as §1
# [11] = compound: Cc1cn(-c2cc(NC(=O)c3ccc(C)c(Nc4nccc(-c5cccnc5)n4)c3)cc(C(F)(F)F)c2)cn1 [nilotinib]
# How it was run: as §1
# [12] = compound: Cc1nc(Nc2n[nH]c3c2CN(C(=O)N[C@H](CN(C)C)c2ccccc2)C3(C)C)c2sccc2n1
# How it was run: as §1
# [13] = compound: Cc1nc(Nc2ncc(C(=O)Nc3c(C)cccc3Cl)s2)cc(N2CCN(CCO)CC2)n1 [dasatinib]
# How it was run: as §1
# [14] = compound: Cc1ncc(-c2ccnc(Nc3ccc(S(C)(=O)=O)cc3)n2)n1C(C)C
# How it was run: as §1
# [15] = compound: Cn1cc(-c2ccc3c(c2)CCN3C(=O)Cc2cccc(C(F)(F)F)c2)c2c(N)ncnc21
# How it was run: as §1
# [16] = compound: Cn1cc(CNCC2CCN(c3ncc(C(=O)NO)cn3)CC2)c2ccccc21 [quisinostat]
# How it was run: as §1
# [17] = compound: Cn1cncc1[C@@](N)(c1ccc(Cl)cc1)c1ccc2c(c1)c(-c1cccc(Cl)c1)cc(=O)n2C [tipifarnib]
# How it was run: as §1
# [18] = compound: NC(=O)Nc1cc(-c2cccc(F)c2)sc1C(=O)N[C@H]1CCCNC1
# How it was run: as §1
# [19] = compound: NC(=O)c1cnc(N[C@@H]2CCCC[C@@H]2N)nc1Nc1cccc(-n2nccn2)c1
# How it was run: as §1
# [20] = compound: NC1(c2ccc(-c3nc4ccn5c(=O)[nH]nc5c4cc3-c3ccccc3)cc2)CCC1
# How it was run: as §1
# Sequence of UniProt Q9H5X1 (Q9H5X1 whole entry, looked up): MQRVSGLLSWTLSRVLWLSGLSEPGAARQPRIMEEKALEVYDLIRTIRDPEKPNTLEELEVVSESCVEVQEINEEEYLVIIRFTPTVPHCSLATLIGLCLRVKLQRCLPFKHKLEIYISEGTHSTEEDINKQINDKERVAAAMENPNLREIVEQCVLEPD
# Sequence of UniProt Q9BY43 (Q9BY43 whole entry, looked up): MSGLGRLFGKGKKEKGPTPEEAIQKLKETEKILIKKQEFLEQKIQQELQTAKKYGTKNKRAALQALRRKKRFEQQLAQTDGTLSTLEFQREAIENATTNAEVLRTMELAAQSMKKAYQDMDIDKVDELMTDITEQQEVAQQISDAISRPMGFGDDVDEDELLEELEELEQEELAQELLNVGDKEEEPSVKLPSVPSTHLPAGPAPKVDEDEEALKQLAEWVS
# Sequence of UniProt Q8IVF4 (Q8IVF4 whole entry, looked up): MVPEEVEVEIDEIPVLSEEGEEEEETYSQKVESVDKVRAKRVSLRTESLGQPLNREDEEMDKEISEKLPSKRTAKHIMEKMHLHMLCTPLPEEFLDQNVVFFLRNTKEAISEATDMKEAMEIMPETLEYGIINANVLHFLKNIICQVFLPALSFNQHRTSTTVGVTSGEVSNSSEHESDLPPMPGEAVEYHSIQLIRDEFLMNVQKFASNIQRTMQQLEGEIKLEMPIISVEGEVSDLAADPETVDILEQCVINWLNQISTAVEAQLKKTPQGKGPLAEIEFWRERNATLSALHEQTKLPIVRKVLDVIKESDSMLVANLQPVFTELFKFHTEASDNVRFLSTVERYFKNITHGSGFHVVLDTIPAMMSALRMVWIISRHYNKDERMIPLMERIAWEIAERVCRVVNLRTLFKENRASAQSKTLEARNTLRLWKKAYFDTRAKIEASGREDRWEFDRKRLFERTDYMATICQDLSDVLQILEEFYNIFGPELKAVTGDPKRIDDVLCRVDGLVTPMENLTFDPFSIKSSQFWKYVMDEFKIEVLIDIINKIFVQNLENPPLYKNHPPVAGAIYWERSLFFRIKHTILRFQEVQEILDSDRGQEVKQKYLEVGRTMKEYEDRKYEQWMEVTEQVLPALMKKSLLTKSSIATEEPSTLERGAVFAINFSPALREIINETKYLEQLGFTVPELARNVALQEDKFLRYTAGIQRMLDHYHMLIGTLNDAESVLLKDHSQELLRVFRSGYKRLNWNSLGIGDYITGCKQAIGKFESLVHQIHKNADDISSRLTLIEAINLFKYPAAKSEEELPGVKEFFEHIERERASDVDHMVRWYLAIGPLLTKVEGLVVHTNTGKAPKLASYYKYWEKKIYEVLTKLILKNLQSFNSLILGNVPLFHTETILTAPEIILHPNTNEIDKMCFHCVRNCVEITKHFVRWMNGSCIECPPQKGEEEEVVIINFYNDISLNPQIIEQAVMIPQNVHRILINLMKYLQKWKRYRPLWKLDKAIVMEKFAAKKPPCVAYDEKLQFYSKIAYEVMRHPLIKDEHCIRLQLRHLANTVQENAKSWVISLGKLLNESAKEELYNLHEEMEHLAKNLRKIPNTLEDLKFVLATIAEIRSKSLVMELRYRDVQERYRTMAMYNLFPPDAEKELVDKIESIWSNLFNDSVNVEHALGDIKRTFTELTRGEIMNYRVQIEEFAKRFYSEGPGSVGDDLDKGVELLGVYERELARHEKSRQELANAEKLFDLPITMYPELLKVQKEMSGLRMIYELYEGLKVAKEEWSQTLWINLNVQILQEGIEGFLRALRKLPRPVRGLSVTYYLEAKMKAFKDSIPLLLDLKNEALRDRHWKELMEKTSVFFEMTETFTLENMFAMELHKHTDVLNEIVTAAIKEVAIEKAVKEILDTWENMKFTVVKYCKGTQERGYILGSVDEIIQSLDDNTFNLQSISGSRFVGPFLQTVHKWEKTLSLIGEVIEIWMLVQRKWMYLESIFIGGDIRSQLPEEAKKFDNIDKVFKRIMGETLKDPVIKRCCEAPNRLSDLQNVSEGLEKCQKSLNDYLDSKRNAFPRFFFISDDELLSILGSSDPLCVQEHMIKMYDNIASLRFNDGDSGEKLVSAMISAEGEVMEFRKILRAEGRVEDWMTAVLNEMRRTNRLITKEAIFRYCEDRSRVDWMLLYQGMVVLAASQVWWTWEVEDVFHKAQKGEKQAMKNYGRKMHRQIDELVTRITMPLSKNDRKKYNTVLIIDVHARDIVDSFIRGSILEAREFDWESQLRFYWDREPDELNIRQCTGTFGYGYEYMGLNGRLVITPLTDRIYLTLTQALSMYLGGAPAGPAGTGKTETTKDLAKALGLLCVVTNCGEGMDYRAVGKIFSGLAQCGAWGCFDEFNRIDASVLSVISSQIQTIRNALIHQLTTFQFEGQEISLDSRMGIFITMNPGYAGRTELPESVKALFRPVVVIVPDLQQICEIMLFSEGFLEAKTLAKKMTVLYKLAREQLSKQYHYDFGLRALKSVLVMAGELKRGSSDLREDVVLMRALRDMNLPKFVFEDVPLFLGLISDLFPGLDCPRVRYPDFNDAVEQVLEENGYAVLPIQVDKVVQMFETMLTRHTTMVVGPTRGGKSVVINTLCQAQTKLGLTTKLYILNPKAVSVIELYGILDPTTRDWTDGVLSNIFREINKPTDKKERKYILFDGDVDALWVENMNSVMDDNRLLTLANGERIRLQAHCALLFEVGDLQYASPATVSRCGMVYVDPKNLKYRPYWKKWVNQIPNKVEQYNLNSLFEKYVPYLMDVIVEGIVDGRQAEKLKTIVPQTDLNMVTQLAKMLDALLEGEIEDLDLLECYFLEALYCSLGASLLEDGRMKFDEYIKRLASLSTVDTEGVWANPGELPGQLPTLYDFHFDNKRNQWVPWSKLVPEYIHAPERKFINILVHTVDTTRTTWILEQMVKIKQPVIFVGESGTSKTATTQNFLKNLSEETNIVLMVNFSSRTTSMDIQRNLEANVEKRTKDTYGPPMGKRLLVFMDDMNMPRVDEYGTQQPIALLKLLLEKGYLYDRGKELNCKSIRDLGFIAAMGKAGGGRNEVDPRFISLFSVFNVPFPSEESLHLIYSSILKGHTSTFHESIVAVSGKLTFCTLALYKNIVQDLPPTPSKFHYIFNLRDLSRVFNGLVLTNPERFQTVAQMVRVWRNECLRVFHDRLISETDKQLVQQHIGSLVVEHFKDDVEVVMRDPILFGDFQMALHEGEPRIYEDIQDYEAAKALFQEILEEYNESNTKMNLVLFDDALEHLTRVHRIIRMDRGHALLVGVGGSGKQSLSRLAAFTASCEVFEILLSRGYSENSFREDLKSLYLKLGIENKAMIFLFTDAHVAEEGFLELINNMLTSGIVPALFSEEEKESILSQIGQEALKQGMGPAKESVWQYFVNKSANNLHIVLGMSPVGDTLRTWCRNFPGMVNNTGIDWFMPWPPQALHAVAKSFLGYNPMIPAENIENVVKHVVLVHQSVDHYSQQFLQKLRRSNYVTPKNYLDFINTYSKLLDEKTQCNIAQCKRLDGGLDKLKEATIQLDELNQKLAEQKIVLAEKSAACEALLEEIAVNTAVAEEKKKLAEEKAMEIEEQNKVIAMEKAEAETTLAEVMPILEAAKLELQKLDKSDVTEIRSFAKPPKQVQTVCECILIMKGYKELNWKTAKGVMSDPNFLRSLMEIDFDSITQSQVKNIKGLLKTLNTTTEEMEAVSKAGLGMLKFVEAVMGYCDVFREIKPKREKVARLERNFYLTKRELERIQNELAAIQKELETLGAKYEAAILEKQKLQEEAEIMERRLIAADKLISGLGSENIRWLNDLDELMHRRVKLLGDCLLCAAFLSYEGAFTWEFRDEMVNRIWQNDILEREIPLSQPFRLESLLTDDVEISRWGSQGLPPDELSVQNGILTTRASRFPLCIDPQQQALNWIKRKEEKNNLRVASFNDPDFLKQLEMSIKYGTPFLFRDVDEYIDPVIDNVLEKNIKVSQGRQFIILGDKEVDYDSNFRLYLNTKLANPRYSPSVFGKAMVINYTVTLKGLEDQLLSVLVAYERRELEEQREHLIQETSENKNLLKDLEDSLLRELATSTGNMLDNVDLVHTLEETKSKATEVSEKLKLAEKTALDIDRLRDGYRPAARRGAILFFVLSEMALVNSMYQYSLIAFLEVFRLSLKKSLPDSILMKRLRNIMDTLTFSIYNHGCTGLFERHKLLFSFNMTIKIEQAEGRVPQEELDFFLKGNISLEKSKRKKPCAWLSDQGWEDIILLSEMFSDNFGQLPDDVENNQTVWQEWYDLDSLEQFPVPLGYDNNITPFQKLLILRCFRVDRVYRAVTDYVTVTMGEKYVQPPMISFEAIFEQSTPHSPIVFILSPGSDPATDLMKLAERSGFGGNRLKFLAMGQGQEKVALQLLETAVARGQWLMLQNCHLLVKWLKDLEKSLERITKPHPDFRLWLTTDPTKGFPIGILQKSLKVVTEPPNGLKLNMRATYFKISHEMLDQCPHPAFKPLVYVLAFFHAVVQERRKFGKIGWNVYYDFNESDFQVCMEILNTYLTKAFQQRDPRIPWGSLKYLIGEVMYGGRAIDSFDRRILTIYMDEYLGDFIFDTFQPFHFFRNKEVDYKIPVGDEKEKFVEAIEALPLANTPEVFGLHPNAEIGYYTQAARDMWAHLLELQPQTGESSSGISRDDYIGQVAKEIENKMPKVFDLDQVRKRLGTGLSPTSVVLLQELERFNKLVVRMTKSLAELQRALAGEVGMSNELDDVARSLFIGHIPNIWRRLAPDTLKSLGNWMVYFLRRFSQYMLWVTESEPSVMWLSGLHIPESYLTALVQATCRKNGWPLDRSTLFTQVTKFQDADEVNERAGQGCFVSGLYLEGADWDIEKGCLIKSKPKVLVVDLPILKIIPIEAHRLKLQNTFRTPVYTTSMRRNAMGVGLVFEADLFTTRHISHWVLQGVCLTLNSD
# Sequence of UniProt P61024 (P61024 whole entry, looked up): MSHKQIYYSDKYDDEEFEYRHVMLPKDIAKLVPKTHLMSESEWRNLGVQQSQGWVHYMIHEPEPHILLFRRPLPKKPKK
Target,log2 fold change [1],log2 fold change [2],log2 fold change [3],log2 fold change [4],log2 fold change [5],log2 fold change [6],log2 fold change [7],log2 fold change [8],log2 fold change [9],log2 fold change [10],log2 fold change [11],log2 fold change [12],log2 fold change [13],log2 fold change [14],log2 fold change [15],log2 fold change [16],log2 fold change [17],log2 fold change [18],log2 fold change [19],log2 fold change [20]
DLGAP5 (UniProt Q15398),0.02,0,-0.016,-0.029,-0.005,0.049,-0.014,0.001,-0.008,0.04,-0.013,0.029,-0.036,0,0.001,-0.033,0.001,0.011,0.006,0.007
CSNK2B (UniProt P67870),-0.052,0.023,-0.073,0.027,-0.053,0.016,0.004,0.022,0.064,-0.05,0.086,-0.029,-0.014,0.034,-0.006,-0.005,-0.058,0.028,0.042,-0.049
CKS1B (UniProt P61024),0.039,0.002,0.094,0.302 (active),-0.045,-0.183,0.047,0.023,0.068,-0.324 (active),-0.03,0.04,0.065,-0.066,0.011,0.069,0.106,-0.051,0,0.11
DHRS3 (UniProt O75911),0.02,-0.051,-0.024,-0.044,-0.025,0.059,-0.043,0.035,-0.032,0.011,0.007,0.005,0.23 (active),-0.028,0.024,-0.031,0.06,0.019,-0.078,-0.044
CKAP2 (UniProt Q8WWK9),-0.004,-0.02,-0.027,0.064,0.016,0.016,0.034,-0.001,0.019,-0.009,0.075,0.07,0.004,0.036,-0.014,-0.098,-0.053,-0.015,-0.049,-0.023
CSNK1E (UniProt P49674),-0.026,0.103,0.004,0.135,-0.016,-0.134,-0.065,0.003,-0.024,-0.061,-0.025,-0.008,0.053,0.091,-0.078,-0.075,-0.092,0.059,0.055,-0.06
CUX1 isoform 3 (UniProt P39880),-0.01,-0.045,0.004,0.076,0.007,-0.116,0.032,-0.025,-0.012,0.007,-0.029,0.026,-0.04,0.012,0.006,-0.02,-0.057,0.006,0.03,-0.015
DDA1 (UniProt Q9BW61),0.011,-0.025,0.025,-0.013,-0.013,-0.019,-0.037,0.013,0.011,-0.062,0.003,0.008,-0.011,-0.056,0.006,-0.006,-0.008,-0.023,-0.027,0.023
CHMP4A isoform 2 (UniProt Q9BY43),0.009,0.022,-0.047,-0.227 (active),-0.001,0.182,-0.01,0.054,-0.036,0.18,-0.026,-0.021,0.039,0,-0.011,-0.145,0.017,-0.029,-0.02,-0.009
CINP isoform 3 (UniProt Q9BW66),-0.059,0.011,-0.028,-0.325 (active),0.062,0.018,0.056,0.036,-0.059,0.208,-0.13,0.065,-0.073,0.19,0.024,0.015,-0.009,0.034,0.03,
CIAO2A (UniProt Q9H5X1),0.007,-0.058,-0.014,0.181,-0.01,0,0.042,0.11,-0.015,-0.276 (active),-0.018,0.033,-0.037,-0.074,0.011,0.011,-0.067,-0.004,-0.027,-0.038
DARS (UniProt P14868),0.002,0,-0.033,-0.036,0,-0.081,0.011,0.015,-0.011,0.008,0.01,-0.004,-0.032,-0.015,0.063,-0.007,0.01,0.044,-0.008,0.002
CIC (UniProt I3L2J0),-0.074,-0.02,-0.002,-0.052,-0.047,0.006,0.02,-0.036,-0.08,0.037,0.045,0.024,0,0.001,0.006,0.027,-0.087,-0.053,-0.073,0.014
CSNK2A2 (UniProt P19784),-0.116,0.057,-0.071,0.099,-0.02,-0.1,-0.035,-0.015,0.009,-0.041,-0.031,0.195,-0.039,0.254,-0.004,0.001,-0.014,0.094,0.018,-0.003
DNAH10 (UniProt Q8IVF4),-0.075,0.066,-0.136,-0.553 (active),0.044,0.172,-0.024,0.076,-0.08,0.196,0.017,0.014,-0.026,-0.024,-0.026,-0.251,0.025,0.012,-0.017,-0.072
COMT (UniProt P21964),-0.006,-0.007,0.019,-0.052,-0.015,-0.008,-0.008,0.038,0.012,0.01,-0.007,-0.029,-0.02,-0.018,0.02,-0.08,0.013,0.028,0.005,0.009
